Test results from ChEMBL document CHEMBL1961873, “Compounds: GSK PKIS; Assays: Nanosyn kinase panel” (2012).

Each molecule was assayed against Tyrosine-protein kinase JAK1 (Homo sapiens) (UniProt P23458). Details: at 0.1 µM.
Chain of Tyrosine-protein kinase JAK1 (Homo sapiens) (P23458 whole entry): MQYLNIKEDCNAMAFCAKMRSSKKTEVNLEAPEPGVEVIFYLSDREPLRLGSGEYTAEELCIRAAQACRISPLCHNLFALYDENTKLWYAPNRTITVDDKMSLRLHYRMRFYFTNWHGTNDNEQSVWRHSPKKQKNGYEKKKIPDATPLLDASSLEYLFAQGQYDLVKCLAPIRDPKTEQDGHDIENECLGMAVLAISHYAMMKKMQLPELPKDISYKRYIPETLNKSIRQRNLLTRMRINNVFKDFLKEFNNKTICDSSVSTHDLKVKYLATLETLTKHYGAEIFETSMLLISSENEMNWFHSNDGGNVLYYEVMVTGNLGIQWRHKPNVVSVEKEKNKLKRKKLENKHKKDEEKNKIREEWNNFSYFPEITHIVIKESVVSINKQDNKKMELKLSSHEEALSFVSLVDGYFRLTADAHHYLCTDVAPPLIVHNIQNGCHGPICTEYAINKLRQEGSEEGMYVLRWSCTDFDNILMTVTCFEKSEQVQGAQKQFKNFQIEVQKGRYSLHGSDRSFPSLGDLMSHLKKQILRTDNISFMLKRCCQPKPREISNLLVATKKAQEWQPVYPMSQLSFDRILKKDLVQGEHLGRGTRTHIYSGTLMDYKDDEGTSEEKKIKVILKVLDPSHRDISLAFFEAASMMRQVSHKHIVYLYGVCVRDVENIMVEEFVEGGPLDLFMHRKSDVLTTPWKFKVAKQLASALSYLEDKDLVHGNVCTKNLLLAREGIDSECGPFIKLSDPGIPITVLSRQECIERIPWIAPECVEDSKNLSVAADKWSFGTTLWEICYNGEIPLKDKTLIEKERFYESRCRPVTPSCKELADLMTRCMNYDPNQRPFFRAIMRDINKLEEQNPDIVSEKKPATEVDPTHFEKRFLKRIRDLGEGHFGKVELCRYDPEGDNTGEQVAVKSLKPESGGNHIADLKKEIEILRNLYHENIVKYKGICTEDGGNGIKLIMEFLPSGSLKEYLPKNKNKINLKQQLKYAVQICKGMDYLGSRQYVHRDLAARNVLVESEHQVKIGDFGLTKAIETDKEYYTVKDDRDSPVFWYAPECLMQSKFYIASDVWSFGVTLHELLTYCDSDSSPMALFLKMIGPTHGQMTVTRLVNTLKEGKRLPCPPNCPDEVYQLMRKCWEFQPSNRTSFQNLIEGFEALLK

| SMILES | inhibition [%] |
| --- | --- |
| COc1ccc(CNC(=O)c2ccc(-c3cc(-c4nnc(C)o4)ccc3C)cc2)cc1 | 7.51 |
| Fc1ccc(-c2cc(-c3c[nH]nc3-c3ccccn3)ccn2)cc1 | 4.79 |
| CS(=O)(=O)CCNCc1ccc(-c2ccc3ncnc(Nc4ccc(OCc5ccccc5)c(C(F)(F)F)c4)c3c2)o1 | 2.98 |
| COc1ccc2c(-c3ccnc(Nc4cccc(OC(F)(F)F)c4)n3)cnn2n1 | 4.66 |
| c1ccc(-c2nc3n(c2-c2ccc4c(c2)OCO4)CCC3)nc1 | -2.35 |
| COc1ccc(-c2cc(-c3c[nH]nc3-c3ccccn3)ccn2)cc1 | 4.74 |
| COc1ccc(-c2cc3c(N)ncnc3o2)cc1 | -0.12 |
| FC(F)(F)c1cccc(-c2nn3ncccc3c2-c2ccnc(Nc3ccc4c(c3)OCCO4)n2)c1 | -1.29 |
| N#Cc1c(NC(=O)CN2CCOCC2)sc2c1CCCC2 | 2.38 |
| COC(=O)Nc1nc2ccc(Oc3ccc(NC(=O)Nc4cccc(Cl)c4)cc3)cc2[nH]1 | 0.77 |
| CN1CCC(n2cnc(-c3ccc(F)cc3)c2-c2ccnc(Nc3ccccc3)n2)CC1 | 1.51 |
| Clc1ccc(-c2nn3ncccc3c2-c2ccnc(Nc3ccccc3)n2)cc1 | -4.43 |
| COc1ccc(-c2nn3ncccc3c2-c2ccnc(Nc3ccc4c(c3)OCCO4)n2)cc1 | 1.48 |
| Nc1nc(-c2ccc(F)cc2)c(-c2ccc3ncccc3n2)s1 | 2.95 |
| COc1ccc2[nH]c3c4[nH]c5ccc(OC)cc5c4c4c(c3c2c1)C(=O)NC4=O | 0.96 |
| Cc1ccc(O)cc1Nc1ccnc2cc(-c3ccccn3)ccc12 | 7.02 |
| NS(=O)(=O)c1ccc(N/N=C2\C(=O)Nc3ccc4ncccc4c32)cc1 | 2.63 |
